# Laboratory results taken from PubChem BioAssay (NCATS).
# Results filed as inconclusive are left out. Entries that show only a call come without a potency. Active and inactive are the calls of the source. Calls follow the shape of the dose curve; as a rule, active = well fitted cell-killing curve with a large enough effect; inconclusive = small, poorly fitted or top-dose-only effect, or effect the other way; inactive = no such curve, though single readings can be large or run the other way.
# Test: Quantitative High-Throughput drug screen in 47 multiple myeloma cell lines against the NCATS MIPE library collection: XG1_PLB cell viability assay (AID 1919866); also: nearly all actives have a fitted effect of over 35% in size
# Conditions: CellTiter-Glo ATP, 48 h; series mostly up to 45.8 µM
# Outline: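 ATP-based luminescence (CellTiter-Glo, 5 min RT incubation) quantified surviving cells following two days' treatment with MIPE 4.0 agents at 37 °C, 5% CO2.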
# Potency is read from the fitted curve at half-maximal effect.
row,Structure (SMILES),Potency
1,CCOC(=O)[C@H](CCc1ccccc1)N[C@H]1CCc2ccccc2N(CC(=O)O)C1=O,18700 nM (active)
2,COc1cc(NS(=O)(=O)c2ccc(N)cc2)nc(OC)n1,inactive
3,CO[C@@]12[C@H](COC(N)=O)C3=C(C(=O)C(C)=C(N)C3=O)N1C[C@@H]1N[C@@H]12,20900 nM (active)
4,CCN1CCCC1CNC(=O)c1cc(S(N)(=O)=O)ccc1OC (stereo not drawn),inactive
5,Nc1ccc(S(=O)(=O)Nc2ccccn2)cc1,inactive
6,O=NN(CCCl)C(=O)NC1CCCCC1,inactive
7,Nc1nc(=S)c2[nH]cnc2[nH]1,662 nM (active)
8,C[C@@H]1CN(c2c(F)c(N)c3c(=O)c(C(=O)O)cn(C4CC4)c3c2F)C[C@H](C)N1,inactive
9,CCc1cc(C(N)=S)ccn1,inactive
10,COc1ccc(C(=O)CC(=O)c2ccc(C(C)(C)C)cc2)cc1,1660 nM (active)
11,CN(C)c1ccc(C(=C2C=CC(=[N+](C)C)C=C2)c2ccc(N(C)C)cc2)cc1,23.5 nM (active)
12,CCC(=O)O[C@]1(C(=O)SCF)[C@H](C)C[C@H]2[C@@H]3C[C@H](F)C4=CC(=O)C=C[C@]4(C)[C@@]3(F)[C@@H](O)C[C@@]21C,14800 nM (active)
13,O=P(O)(O)C(O)(Cc1cccnc1)P(=O)(O)O,inactive
14,CCN(CC)CCn1c(=O)c(Cc2ccc(OC)cc2)nc2ccccc21,inactive
15,COc1ccc2cc3[n+](cc2c1OC)CCc1cc2c(cc1-3)OCO2,16600 nM (active)
16,COC(=O)Nc1nc2ccc(C(=O)c3ccccc3)cc2[nH]1,332 nM (active)
17,CN(CCOc1ccc(CC2SC(=O)NC2=O)cc1)c1ccccn1 (stereo not drawn),inactive
18,CC(C)(C)NC(=O)[C@H]1CC[C@H]2[C@@H]3CC[C@H]4NC(=O)C=C[C@]4(C)[C@H]3CC[C@]12C,235 nM (active)
19,NNC(=O)c1ccncc1,inactive
20,CC(C)OC(=O)C(C(=O)OC(C)C)=C1SC=CS1,inactive
21,C1CCC(C(CC2CCCCN2)C2CCCCC2)CC1 (stereo not drawn),13200 nM (active)
22,CC[C@H](NC(C)C)[C@H](O)c1ccc(O)c2[nH]c(=O)ccc12,inactive
23,Cc1nnc(NS(=O)(=O)c2ccc(N)cc2)s1,1320 nM (active)
24,COc1nc(N)nc2c1ncn2[C@@H]1O[C@H](CO)[C@@H](O)[C@@H]1O,inactive
25,CN1CCN(c2c(F)cc3c(=O)c(C(=O)O)cn(CCF)c3c2F)CC1,inactive
26,CCCCOc1ccc(CC(=O)NO)cc1,inactive
27,CCCCc1oc2ccc(NS(C)(=O)=O)cc2c1C(=O)c1ccc(OCCCN(CCCC)CCCC)cc1,11800 nM (active)
28,CNS(=O)(=O)CCc1ccc2[nH]cc(C3CCN(C)CC3)c2c1,743 nM (active)
